# Screen size: about 16,000 compounds; about 120 (0.75%) were called active. Another 4% or so got no clear call; they are omitted. Calls come from the whole dose curve; as a rule, active = well fitted inhibition curve with a large enough effect; inconclusive = small, poorly fitted or top-dose-only effect; inactive = no such curve, though single readings can be large or run the other way. What follows is part of a selection rich in actives, with near analogues and random picks from the rest. A structure can be active in one record and inactive in another.
# Biological target: Rap guanine nucleotide exchange factor 3 (Homo sapiens) (UniProt O95398)
# Assay: Validation qHTS for antagonist of cAMP-regulated guanine nucleotide exchange factor 3 (EPAC1); note: nearly all actives have a fitted effect of over 75% in size
# Details: EPAC1 Rap1B-BODIPY-GDP exchange, fluorescence; series mostly up to 150 µM; activity change, negative = inhibition: at the top concentration
# Excerpt: Assay Provider (PI): Xiaodong Cheng Ph.D.
# The University of Texas Medical Branch, […], TX
# In multi-cellular eukaryotic organisms, the effects of cAMP are transduced by two ubiquitously-expressed intracellular cAMP receptors, the classic protein kinase A/cAMP-dependent protein kinase (PKA/cAPK) and the more recently discovered exchange protein directly activated by cAMP/cAMP-regulated guanine nucleotide exchange factor (EPAC/cAMP-GEF). Both PKA and EPAC are ubiquitously expressed in all tissues, and an increase in intracellular cAMP levels will lead to the activation of both PKA and EPAC. Therefore, careful dissections of the individual role and relative contribution of EPAC and PKA within the overall cAMP signaling in various model systems are critical for further elucidating the mechanism of cAMP signaling. To date no EPAC-specific antagonists and agonist, as well as isoform-specific agonists have been reported, and developing EPAC-specific pharmacological probes to determine the physiological functions that EPAC play in the overall cAMP-mediated signaling remains a major challenge within the research field. Furthermore, identified regulators of EPAC may lead to new mechanism-based therapeutic strategies specifically targeting the EPAC / cAMP-signaling components as EPAC has been implicated to play important roles in major human pathological conditions such as diabetes, heart disease, and cancer.
# This qHTS will be used to screen the Molecular Libraries Small Molecule Repository (MLSMR) as a concentration-titration series using the NCGC unique quantitative screening (qHTS) platform to find activators for EPAC1. In addition, this assay will also be used as a counterscreen for the EPAC2 qHTS. This fluorescent based assay is developed and validated for EPAC1 that measures exchange using EPAC effector Rap1 complex with BODIPY-GDP, a GDP analog with a tethered fluorophores. Activators are identified by monitoring the change in fluorescence signal as the exchanged free BODIPY-GDP has a reduced fluorescence compared to Rap1-bound BODIPY-GDP. Increase in signal (activation) is the desired outcome for the EPAC1 agonist while no activity in this assay is desired for the EPAC2 agonist counterscreen.
# [1] de Rooij, J., Zwartkruis, F. J., Verheijen, M. H., Cool, R. H., Nijman, S. M., Wittinghofer, A., and Bos, J.L. (1998) Nature 396, 474-477.
# Briefly, three uL of reagents (100 nM EPAC1, 250 nM RAP1B-BODIPY-GDP, 50 uM GDP) were dispensed into a 1536-well Greiner black solid-bottom medium binding assay plate. Controls and test compounds (23 nL) were transferred to the plate via a Kalypsys pin tool equipped with a 1536-pin array. The plates were centrifuged at 1,000 rpm for 15 seconds followed by 5 minute incubation at room temperature. The assay plates were read at 5 minute intervals for 30 minutes in the ViewLux plate reader using 480nm excitation and 540nm emission filters. The results were normalized to the […] positive control ATA and DMSO.
# Potency is the fitted concentration of half-maximal effect.
# Chain of Rap guanine nucleotide exchange factor 3 (Homo sapiens) (O95398 whole entry, looked up): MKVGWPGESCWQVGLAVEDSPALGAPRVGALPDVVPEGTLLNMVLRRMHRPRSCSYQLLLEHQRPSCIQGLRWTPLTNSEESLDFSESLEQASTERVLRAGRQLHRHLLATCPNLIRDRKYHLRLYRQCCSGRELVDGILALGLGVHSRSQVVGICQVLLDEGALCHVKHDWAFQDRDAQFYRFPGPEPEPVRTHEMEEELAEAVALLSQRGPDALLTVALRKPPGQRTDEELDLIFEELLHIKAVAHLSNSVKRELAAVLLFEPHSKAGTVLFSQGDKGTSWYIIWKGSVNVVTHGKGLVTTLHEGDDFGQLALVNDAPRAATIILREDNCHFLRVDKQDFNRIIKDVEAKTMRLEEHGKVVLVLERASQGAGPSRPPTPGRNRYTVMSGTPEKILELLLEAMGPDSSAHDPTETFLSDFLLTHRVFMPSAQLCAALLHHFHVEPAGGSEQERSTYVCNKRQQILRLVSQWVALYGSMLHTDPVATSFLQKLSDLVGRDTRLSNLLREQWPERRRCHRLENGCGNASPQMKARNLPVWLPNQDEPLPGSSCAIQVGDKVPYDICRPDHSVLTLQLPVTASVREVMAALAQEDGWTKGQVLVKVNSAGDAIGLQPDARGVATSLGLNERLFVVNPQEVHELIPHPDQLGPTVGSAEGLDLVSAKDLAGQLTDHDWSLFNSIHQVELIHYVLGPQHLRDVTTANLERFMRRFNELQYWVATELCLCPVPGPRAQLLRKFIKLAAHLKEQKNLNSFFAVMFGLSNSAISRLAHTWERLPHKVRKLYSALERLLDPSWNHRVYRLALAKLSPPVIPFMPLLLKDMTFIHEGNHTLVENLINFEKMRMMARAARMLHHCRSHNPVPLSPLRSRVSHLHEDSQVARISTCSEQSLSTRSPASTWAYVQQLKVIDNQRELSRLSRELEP
SMILES,"activity change, negative = inhibition",Potency
CC(=O)Oc1c2c(c(CC=C(C)C)c3c1C(=O)C1=CC4CC5C(C)(C)OC(C/C=C(\C)C(=O)O)(C4=O)[C@]15O3)OC(C)(CCC=C(C)C)C=C2 (stereo not given in full),,44.7 µM (active)
O=C1OC(c2ccc(O)c(S(=O)(=O)O)c2)(c2ccc(O)c(S(=O)(=O)O)c2)c2c(Br)c(Br)c(Br)c(Br)c21,,14.1 µM (active)
O=c1oc2ccccc2c(O)c1C(CC(O)c1ccc(-c2ccc(Br)cc2)cc1)c1ccccc1 (stereo not given),,100 µM (active)
CN(CCC(N)CC(=O)NC1C=CC(n2ccc(N)nc2=O)OC1C(=O)O)C(=N)N (stereo not given),-1.03% (inactive),
COc1c2c(c(CC=C(C)C)c3oc(=O)c(-c4ccc(O)cc4)c(O)c13)OC(C)(C)C=C2,-16.9% (inactive),
O=CN1CC2CC(C1)c1cccc(=O)n1C2 (stereo not given),18.2% (inactive),
O=[N+]([O-])c1cc(I)c(O)c(I)c1,21.3% (inactive),
CCOC(=O)[C@]12Cc3cc(OC)ccc3[C@H]1N(Cc1ccccc1)C(=O)c1cc(F)c(F)cc12,-17% (inactive),
CC(C)=CCCC1(C)C=Cc2c(O)c3c(c(CC=C(C)C)c2O1)OC12C(=CC4CC1C(C)(C)OC2(C/C=C(/C)C(=O)O)C4O)C3=O (stereo not given),,63.1 µM (active)
CN(C)C1C(=O)C(C(N)=O)=C(O)[C@@]2(O)C(=O)C3=C(O)c4c(O)cccc4[C@](C)(O)C3C(O)C12 (stereo not given in full),2.85% (inactive),
CC[C@]1(O)CC(O[C@@H]2CC(N(C)C)C(O)C(C)O2)c2c(cc3c(c2O)C(=O)c2c(O)cccc2C3=O)C1C(=O)OC (stereo not given in full),2.61% (inactive),
Nc1ccccc1C(=O)O,10.3% (inactive),
O=c1ccc2cc(OC3OC(CO)C(O)C(O)C3O)c(O)cc2o1 (stereo not given),4.95% (inactive),
COc1cc2c(cc1OC)[C@@H]1C(=O)c3ccc4oc(C(C)C)cc4c3OC1CO2 (stereo not given in full),3.72% (inactive),
C[C@@]12CCC(O)C[C@H]1CCC1C2CC[C@]2(C)C(=O)CCC12 (stereo not given in full),17.4% (inactive),
Oc1cc2c(cc1O)[C@H]1c3ccccc3CN[C@H]1CC2,,inactive
CC(C)CCCC1(C)C=Cc2c(O)c3c(c(CCC(C)C)c2O1)OC12C(CC4CC1C(C)(C)OC2(CCC(C)C(=O)O)C4O)C3=O (stereo not given),,70.8 µM (active)
N#CN,7.44% (inactive),
CCC(=O)O[C@H]1[C@@H](N2CCCCC2)C[C@H]2[C@@H]3CC[C@H]4C[C@H](OC(C)=O)[C@@H](N5CCCCC5)C[C@]4(C)[C@H]3CC[C@@]21C,13.2% (inactive),
N#CC(C#N)=Cc1ccc(O)c(O)c1,,inactive

SMILES,"activity change, negative = inhibition",Potency
O=S(=O)(O)C(F)(F)C(F)(F)C(F)(F)C(F)(F)C(F)(F)C(F)(F)C(F)(F)C(F)(F)F,,35.5 µM (active)
O=S(=O)(O)c1cc(O)ccc1O,16.6% [at 75.8 µM] (inactive),
CC1Cc2ccccc2CN1 (stereo not given),13.3% (inactive),
CC(C)C[C@H]1C(=O)N2CCC[C@H]2[C@]2(O)O[C@](NC(=O)[C@@H]3C[C@@H]4c5cccc6[nH]cc(c56)C[C@H]4N(C)C3)(C(C)C)C(=O)N12,16.7% (inactive),
Cn1cccc1-c1cccnc1,38% (inactive),
CC(C)=CCCC1(C)C=Cc2c(O)c3c(c(CC=C(C)C)c2O1)OC12C(=CC4CC1C(C)(C)OC2(C/C=C(/C)C(=O)O)C4=O)C3=O (stereo not given),,50.1 µM (active)
CCOCN(C(=O)CCl)c1c(C)cccc1CC,14.4% (inactive),
O[C@@H]1CCCC[C@@H]1N1CCC(c2ccccc2)CC1,6.71% (inactive),
Cl.Cl.Cl.Cl.Cl.Cl.N.N.N.N.NNNNN.NNNNN.O.O.[Ru].[Ru].[Ru],,89.1 µM (active)
C[N+](C)(C)CCOC(=O)C(O)(c1ccccc1)c1ccccc1,9% (inactive),
O=C1C(Cl)=C(Cl)C(=O)C(Cl)=C1Cl,,39.8 µM (active)
CC(C)C1C(=O)N2CCC[C@H]2[C@]2(O)O[C@](NC(=O)[C@@H]3C=C4c5cccc6[nH]cc(c56)C[C@H]4N(C)C3)(C(C)C)C(=O)N12 (stereo not given in full),37.4% (inactive),
O=C(N[C@H]1N=C(c2ccccc2F)c2cccc3c2N(CC3)C1=O)c1cc2ccccc2[nH]1,-25% (inactive),
COC(=O)/C(C)=C\CC12OC(C)(C)C3CC(C=C4C(=O)c5c(OC)c6c(c(CC=C(C)C)c5OC431)OC(C)(CCC=C(C)C)C=C6)C2=O (stereo not given),5.89% (inactive),
COc1cc(CC(C)N)cc(OC)c1OC (stereo not given),14.5% [at 320 µM] (inactive),
O=[N+]([O-])c1ccc(F)c([N+](=O)[O-])c1,2.44% (inactive),
CN(C)CCc1c[nH]c2cccc(O)c12,41% [at 320 µM] (inactive),
O=C1C(I)=CC(=C(c2cc(I)c(O)c(I)c2)c2ccccc2C(=O)O)C=C1I,,39.8 µM (active)
CC(C)(C)c1cc(O)ccc1O,,inactive
ClCCN(CCCl)/C(=C\c1ccccc1)c1ccnc2ccccc12,23.4% (inactive),

SMILES,"activity change, negative = inhibition",Potency
CNc1ccccc1C(=O)O,17.1% (inactive),
O=C1CC[C@@]2(O)C3Cc4ccc(O)c5c4C2(CCN3CC2CC2)[C@H]1O5 (stereo not given in full),2.27% [at 75.8 µM] (inactive),
O=[N+]([O-])c1ccc(O)c([N+](=O)[O-])c1,5.37% (inactive),
CN[C@H]1C[C@@H](N)[C@H](O)[C@@H](O[C@@H]2O[C@H](CO)[C@H](O)[C@@H]3OC4(O[C@H]23)O[C@H](C(N)CO)[C@H](O)[C@H](O)[C@H]4O)[C@@H]1O (stereo not given in full),,inactive
COP(=S)(OC)Oc1ccc(S(N)(=O)=O)cc1,19.3% (inactive),
CC(=O)OC1CC(OC(C)=O)[C@]2(C)C(CC(OC(C)=O)[C@]3(C)C2CC[C@@]2(C)C(c4ccoc4)C[C@H]4O[C@]432)C1(C)C (stereo not given in full),7.6% (inactive),
CCC(C)C(=O)c1c(O)c(C)c2oc3c(C)c(O)c(C(=O)C(C)CC)c(O)c3c2c1O (stereo not given),-18% (inactive),
CC(=O)O.CC(=O)O.[Cd],-7.38% (inactive),
O=C(Oc1ccccc1)N1CCC2(CC1)CCN(C(c1ccccc1)c1ccccc1)CC2,26.6% (inactive),
O=c1oc2ccccc2c(O)c1C(c1ccccc1O)c1c(O)c2ccccc2oc1=O,22% (inactive),
N#C/C(=C\c1ccc(O)c(O)c1)C(N)=S,,89.1 µM (active)
O=c1oc2ccccc2c(O)c1Cc1c(O)c2ccccc2oc1=O,,inactive
CC(Cc1ccc2c(c1)OCO2)NO (stereo not given),6.99% [at 320 µM] (inactive),
CCc1cccc(C)c1N(C(=O)CCl)C(C)COC (stereo not given),1.24% (inactive),
N#C/C(=C/c1ccc(O)c(O)c1)C(N)=S,2.58% [at 75.8 µM] (inactive),
CCOC(=O)C1(c2ccccc2)CCCN(C)CC1 (stereo not given),17.5% (inactive),
O=S(=O)(O)C(F)(F)C(F)(F)C(F)(F)C(F)(F)F,30.7% [at 320 µM] (inactive),
CC(CC(C#N)(c1ccccc1)c1ccccc1)N(C)C (stereo not given),12.7% [at 320 µM] (inactive),
O=[N+]([O-])c1cc(O)c(O)c([N+](=O)[O-])c1,,79.4 µM (active) and inactive
NC(=O)[C@H](Cc1ccccc1)NC(=O)[C@H](Cc1c[nH]c2ccccc12)NC(=O)[C@@H]1CCCN1C(=O)[C@@H](N)Cc1ccc(O)cc1,5.24% [at 15.3 µM] (inactive),
